Among the data in ChEMBL document CHEMBL4513216, “Probing the Open Global Health Chemical Diversity Library for Multistage-Active Starting Points for Next-Generation Antimalarials” (ACS Infect Dis, 2020) are INHIBITION values, retold here.

Molecules are shown by their SMILES. Out of some 65,000 compounds screened, about 2,100 (3.2%) showed an effect of 50% or more. The median lay at about -52%. The sample as a whole holds a higher share of strong results than the screen did.

The subject of this experiment is Plasmodium falciparum. Nature of the experiment: Screen against P. falciparum Asexual Blood Stage (ABS), at 5uM. Type of experiment: functional, Dd2. As to conditions: tested at 5 uM.
Take `Cc1nnc(N2CCNCC2)c(C(N)=O)c1C`: the INHIBITION is given as -11.3%. As for `CN1CCN(c2ccnc3c(F)cc(Br)cc23)CC1`, the INHIBITION is given as 0.83%.

`c1cnc(NC[C@@H]2CCC[C@@H]3CN(Cc4cc[nH]n4)C[C@@H]32)nc1`: the INHIBITION is -16.9%. As for `Cc1c(NC(=O)NC2CN3CCC2CC3)cccc1C(=O)N1CCCC1` (stereo not given), the INHIBITION is listed as -83.7%.

As to `CCN1C[C@@H]2CN(c3cc(OC)ncn3)CCC[C@]2(C(=O)O)C1`, the INHIBITION came out at -22%. In the case of `CN(Cc1cc2cc(F)ccc2[nH]1)c1cc(C2CCCNC2)ncn1` (stereo not given) it was 84.2%. As to `Cc1c(CN2CCCC(C(=O)c3ccc(C(C)(C)C)cc3)C2)cnn1C` (stereo not given), the INHIBITION stood at 57.9%.

Consider `COc1cccc([C@@H]2CCN(Cc3c[nH]c(C)n3)C[C@H]2O)c1`, for which the INHIBITION stood at -35.2%. For `CC(=O)Nc1cccc(-c2ccccc2CCN)c1`, the INHIBITION is given as -108%. As for `CC(C)c1nc(CNCC2CCCN2c2cccnn2)cs1` (stereo not given), the figure is 71.1%. As for `CCCc1nc2c(c(C)c(C)n2CCN(C)C)c(N)c1CC`, the figure is 89.9%. As for `O=C(CN1CCCC(c2ccn[nH]2)C1)Nc1nc2c(s1)CCCC2` (stereo not given), the figure is 86.1%; as for `COc1cc(C)c(CN2CCC3(CC2)[C@H](O)C[C@@H]3OCCN)cc1C`, 77.2%.

For the compound `Cc1cnn(CC(C)NCC(=O)NC2CCOCC2)c1` (stereo not given), the INHIBITION is on record as 14.5%. Consider `O=C(c1cscn1)N1CCN2C[C@H](OCc3cccnc3)C[C@H]2C1`, for which the INHIBITION was -55.9%. Take `CCC(NCc1ccccc1C)c1ccccc1OCC(=O)NC` (stereo not given): the INHIBITION was 80%.

For `CN1CCN(c2ccccc2NC(=O)NCCc2ccccc2)CC1`, the INHIBITION is reported as 83.9%.

`Cc1c(C(=O)N2CCC(N3CCCCC3)CC2)n(C)c2ccc(Cl)cc12`: the INHIBITION was found to be 88%. In the case of `Cc1nccc([C@@H]2C[C@@H]3CCN(Cc4c(C)noc4C)C[C@H]3O2)n1` it was -6.6%; in that of `N#CC1(c2ccccc2)CCN(C(=O)C2CCCN(CC(N)=O)C2)CC1` (stereo not given), -116%. Consider `CN(CC1Cc2ccccc2CN1C)C(=O)Cc1cccs1` (stereo not given), for which the INHIBITION is -12.1%. As for `O=C(NCC1CC1)[C@H]1C[C@@H]2[C@@H](C1)OCCN2Cc1cccnc1`, the figure is -29.4%; as for `O=c1c2ccccc2cnn1Cc1cncn1C1CC1`, -100%; as for `COc1cccc(CC(C)NCC(=O)Nc2ccccc2C)c1` (stereo not given), -75%.

For the compound `O=C(C[C@@H]1COC[C@H]2CN(Cc3cccnc3)C[C@@H]12)NCC1CC1`, the INHIBITION is reported as -71.5%. As for `CN(C)C(=O)CN1CCCC12CCCN(c1ncc(F)cn1)C2` (stereo not given), the figure is -30.5%.

As to `Cc1cc(-c2nn(C)c(Cl)c2CN2CCCCC(N)C2)no1` (stereo not given), the INHIBITION is reported as 70.3%. As for `Cc1c(C(C)N)cnn1-c1cccc2ccccc12` (stereo not given), the figure is 74.5%; as for `CC(C)N(C)C(=O)C1CCC2(CCNCC2)O1` (stereo not given), -214%. Regarding `CCCN1C(=O)C2(CCCCC2)NC1c1cn(C)c(=O)n(C)c1=O` (stereo not given), the INHIBITION amounted to -5.44%. Turning to `O=C(N1CCOCC1)N1CCCC2(CCCNC2)C1` (stereo not given), the INHIBITION was -45.8%. In the case of `CCc1noc(C)c1C(=O)NCC(c1ccc(C)cc1)N(C)C` (stereo not given) it was 71.4%. `CC1=C(CCN2C[C@H](O)[C@@H](N3CCOCC3)C2)C(C)(C)CCC1`: the INHIBITION is recorded as 78.3%. As for `CC(Cn1cccn1)NCC(=O)N(C)Cc1ccsc1` (stereo not given), the figure is -27.7%. As for `COc1cccc(CN(Cc2ccco2)Cc2[nH]cnc2C)c1`, the figure is 86.4%; as for `Cc1cc(S(=O)(=O)N2C[C@H](C3CC3)[C@@H](N)C2)c(C)s1`, 86.1%; as for `COc1cccc(Cn2cc(C3=CCN(CC(=O)N(C)C)CC3)cn2)c1`, -27.6%.

As to `COC[C@H]1CC[C@@H]2[C@@H](CCN2Cc2ccco2)O1`, the INHIBITION is -128%. For the compound `CC(=O)c1cc(C(=O)N2CC[C@H]3CC[C@@H](C2)N3C)c(=O)[nH]c1C`, the INHIBITION was -102%. In the case of `CCN1C[C@H]2[C@@H](C1)N(C(=O)Cc1ccsc1)CC[C@H]2OC` it was -31.1%; in that of `CN(C)C1Cc2ccccc2N(S(=O)(=O)c2cccc(C#N)c2)C1` (stereo not given), 76.6%; in that of `COc1ccccc1C1SCC(=O)Nc2c1c(=O)[nH]n2C1CCOCC1` (stereo not given), -116%. In the case of `O=C1CO[C@H]2CN(Cc3ccccc3Br)C[C@@H]2N1` it was 7.05%; in that of `CC(C)N1CCO[C@H]2CN(C(=O)Cc3cccs3)C[C@H]21`, -102%. In the case of `CCN1CCN(C(=O)c2cn(Cc3ccccc3)c3ncccc23)CC1` it was 20.5%. With `CN(Cc1ccco1)C[C@H]1OC[C@@H]2CCN(Cc3ccccn3)C[C@@H]21`, the INHIBITION turned out to be 71.1%. Regarding `CCC(=O)N1CCC2(CC1)C(=O)N(Cc1cccnc1)CCN2C`, the INHIBITION came out at 0.961%. In the case of `CSc1nccc(N2CCN(C)C3(CCNC(=O)CC3)C2)n1` (stereo not given) it was -69.1%; in that of `O=C(Cc1ccccn1)N1C[C@H]2CN(Cc3ccccn3)C[C@H]2C1`, -68.5%; in that of `Fc1cnc(N2CCCC3(CCN(Cc4ccoc4)C3)C2)nc1` (stereo not given), 73.7%.
